Records with an inconclusive call do not appear. Active and inactive are the calls of the source. The calls were made as follows, unless noted: active = hit-call score of the fitted dose curve at least 0.9, where 1 is the maximum; inactive = score below 0.9.
Experiments:
[1] = target: Paired box protein Pax-6 (Homo sapiens) (UniProt P26367); assay: ATG_Pax6_CIS: Attagene CIS-FACTORIAL HepG2 Assay for human Paired Box 6 (PAX6) (AID 2282956); settings: HepG2 CIS-FACTORIAL PAX6 reporter transcription, RNA readout; actives raise or lower the signal
Paired box protein Pax-6 (Homo sapiens), sequence (P26367 whole entry, looked up): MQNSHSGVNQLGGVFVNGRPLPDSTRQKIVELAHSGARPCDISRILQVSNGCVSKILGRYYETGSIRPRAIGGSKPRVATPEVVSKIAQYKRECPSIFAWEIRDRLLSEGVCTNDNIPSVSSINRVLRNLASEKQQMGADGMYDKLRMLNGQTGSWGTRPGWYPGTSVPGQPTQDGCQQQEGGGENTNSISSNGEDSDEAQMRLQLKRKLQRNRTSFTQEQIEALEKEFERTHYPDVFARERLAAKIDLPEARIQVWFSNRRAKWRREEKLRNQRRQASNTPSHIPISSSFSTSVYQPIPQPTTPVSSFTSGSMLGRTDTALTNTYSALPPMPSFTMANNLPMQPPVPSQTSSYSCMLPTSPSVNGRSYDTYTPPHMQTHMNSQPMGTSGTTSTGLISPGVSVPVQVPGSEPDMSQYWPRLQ
Procedure, shortened: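 Multiplexed cis-reporter HepG2 system; 24 h treatment; reporter mRNA read by RT-PCR/CE fluorescence; bidirectional fit vs DMSO.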

[2] = ATG_PXRE_CIS: Attagene CIS-FACTORIAL HepG2 Assay for human Pregnane X Receptor Element (PXRE) (AID 2282957); settings: HepG2 Attagene CIS-FACTORIAL PXRE reporter, mRNA; actives raise or lower the signal
Procedure, shortened: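 Transfect HepG2 with MRTUs (cis promoter elements); dose chemical, incubate 24 h; isolate RNA, RT with oligo(dT), PCR, 6-FAM label, HpaI cut, CE. Gain/loss fit vs DMSO.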

[3] = ATG_PPRE_CIS: Attagene CIS-FACTORIAL HepG2 Assay for human Peroxisome Proliferator-activated Response Element (PPRE) (AID 2282958); settings: HepG2 PPRE cis-element reporter, Attagene transcription factor profiling; actives raise or lower the signal
Procedure, shortened: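 HepG2 cells transiently transfected with multiplexed cis-element reporter units measure endogenous transcription factor activity. After 24 h compound exposure, reporter mRNA is quantified by RT-PCR, 6-FAM labeling, HpaI digestion and capillary electrophoresis; bidirectional fits are made against DMSO baseline.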

[4] = ATG_Sox_CIS: Attagene CIS-FACTORIAL HepG2 Assay for human SRY-box transcription factor (SOX) (AID 2282960); settings: HepG2 Attagene cis-factorial SOX reporter, mRNA; actives raise or lower the signal
Procedure, shortened: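 HepG2 cells transiently transfected with cis-element-driven multiple reporter transcription units, dosed 24 h; reporter mRNA measured by RT-PCR, FAM labelling, HpaI digestion and capillary electrophoresis. Bidirectional fit versus DMSO baseline.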

[5] = target: Transcription factor Sp1 (Homo sapiens) (UniProt P08047); assay: ATG_Sp1_CIS: Attagene CIS-FACTORIAL HepG2 Assay for human Specificity Protein 1 (Sp1) (AID 2282961); settings: HepG2 Sp1 cis-reporter transcription, actives raise or lower the signal
Transcription factor Sp1 (Homo sapiens), sequence (P08047 whole entry, looked up): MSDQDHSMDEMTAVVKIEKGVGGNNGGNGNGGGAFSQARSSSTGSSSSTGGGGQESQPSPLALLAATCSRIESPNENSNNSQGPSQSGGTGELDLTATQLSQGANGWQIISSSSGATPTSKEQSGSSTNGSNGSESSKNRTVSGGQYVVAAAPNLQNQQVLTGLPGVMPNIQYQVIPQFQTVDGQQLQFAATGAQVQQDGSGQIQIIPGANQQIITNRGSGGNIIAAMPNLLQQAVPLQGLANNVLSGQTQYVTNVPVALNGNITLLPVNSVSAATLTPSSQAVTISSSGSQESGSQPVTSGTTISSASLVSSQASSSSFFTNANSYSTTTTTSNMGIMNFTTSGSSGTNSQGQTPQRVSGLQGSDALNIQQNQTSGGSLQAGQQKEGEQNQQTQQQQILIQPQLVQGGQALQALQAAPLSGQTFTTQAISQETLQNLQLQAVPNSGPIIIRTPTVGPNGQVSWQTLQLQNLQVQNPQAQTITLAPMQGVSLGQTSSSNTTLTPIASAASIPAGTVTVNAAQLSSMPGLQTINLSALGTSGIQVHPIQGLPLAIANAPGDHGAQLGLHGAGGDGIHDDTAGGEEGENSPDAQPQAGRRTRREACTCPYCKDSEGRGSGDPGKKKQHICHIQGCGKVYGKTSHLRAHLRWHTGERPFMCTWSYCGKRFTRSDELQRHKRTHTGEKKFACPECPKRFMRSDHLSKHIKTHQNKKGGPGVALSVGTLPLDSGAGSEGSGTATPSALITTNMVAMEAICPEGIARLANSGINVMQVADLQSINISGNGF
Procedure, shortened: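 HepG2 cells transiently transfected with multiple reporter transcription units driven by cis-regulatory elements; Sp1-responsive reporter mRNA measured 24 h after dosing by RT-PCR and capillary electrophoresis fluorescence, fitted bidirectionally against DMSO baseline.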

[6] = ATG_SREBP_CIS: Attagene CIS-FACTORIAL HepG2 Assay for human Sterol Regulatory Element Binding (SREBP) (AID 2282962); settings: HepG2 Attagene cis-factorial SREBP reporter, mRNA; actives raise or lower the signal
Procedure, shortened: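 mRNA induction of transfected cis-promoter reporters in HepG2 cells, 24 h post-dose. Detection: RT-PCR with 6-FAM-labelled products, HpaI digest, capillary electrophoresis. DMSO served as negative control and baseline.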

[7] = target: Signal transducer and activator of transcription 3 (Homo sapiens) (UniProt P40763); assay: ATG_STAT3_CIS: Attagene CIS-FACTORIAL HepG2 Assay for human Signal Transducer and Activator of Transcription 3 (STAT3) (AID 2282963); settings: HepG2, Attagene cis-factorial STAT3 reporter transcription; actives raise or lower the signal
Signal transducer and activator of transcription 3 (Homo sapiens), sequence (P40763 whole entry, looked up): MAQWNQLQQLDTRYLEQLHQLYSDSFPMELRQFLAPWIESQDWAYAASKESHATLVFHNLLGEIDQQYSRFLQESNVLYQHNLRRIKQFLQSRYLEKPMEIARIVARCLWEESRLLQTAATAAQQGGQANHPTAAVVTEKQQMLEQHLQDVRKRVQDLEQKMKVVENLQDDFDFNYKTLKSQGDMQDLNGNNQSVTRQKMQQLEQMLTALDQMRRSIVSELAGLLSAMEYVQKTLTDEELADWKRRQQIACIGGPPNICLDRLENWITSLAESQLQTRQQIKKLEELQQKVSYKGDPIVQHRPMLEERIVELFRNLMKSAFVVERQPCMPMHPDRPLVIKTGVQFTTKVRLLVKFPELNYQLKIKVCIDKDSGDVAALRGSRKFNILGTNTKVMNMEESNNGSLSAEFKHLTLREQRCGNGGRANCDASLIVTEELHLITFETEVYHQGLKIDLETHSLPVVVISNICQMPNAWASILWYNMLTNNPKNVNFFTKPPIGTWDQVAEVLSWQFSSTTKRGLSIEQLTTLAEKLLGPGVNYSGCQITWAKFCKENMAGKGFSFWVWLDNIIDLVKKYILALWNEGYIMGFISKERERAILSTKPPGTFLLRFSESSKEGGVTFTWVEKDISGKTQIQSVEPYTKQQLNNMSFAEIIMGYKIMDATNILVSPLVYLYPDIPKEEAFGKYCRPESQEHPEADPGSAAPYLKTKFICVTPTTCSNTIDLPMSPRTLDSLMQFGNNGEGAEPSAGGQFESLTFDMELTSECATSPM
Procedure, shortened: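 Values derive from bidirectional fits relative to DMSO of reporter mRNA levels, measured by RT-PCR with capillary electrophoresis, in HepG2 cells carrying transiently transfected cis-regulated reporter units and exposed 24 h.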

[8] = ATG_TA_CIS: Attagene CIS-FACTORIAL HepG2 Assay for human TA Basal Promoter (AID 2282964); settings: HepG2 Attagene CIS-factorial TA basal promoter reporter; actives raise or lower the signal
Procedure, shortened: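 Background-control readout: TA basal promoter reporter mRNA, fitted in both directions relative to DMSO. Measured by RT-PCR and capillary electrophoresis 24 hours after treating HepG2 human liver cells transiently carrying multiplexed cis-regulated reporter constructs.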

[9] = ATG_TCF_b_cat_CIS: Attagene CIS-FACTORIAL HepG2 Assay for human T-Cell-Factor with beta-catenin (TCF/b-cat) (AID 2282965); settings: HepG2 TCF/beta-catenin cis-reporter transcription, actives raise or lower the signal
Procedure, shortened: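 HepG2, transient MRTU transfection, cis-element-driven reporters (endogenous TFs). 24 h compound exposure. Readout: reporter mRNA by RT-PCR + 6-FAM primer extension, HpaI digest, capillary electrophoresis. Gain/loss fit vs DMSO baseline.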

[10] = ATG_TAL_CIS: Attagene CIS-FACTORIAL HepG2 Assay for human TAL Basal Promoter (AID 2282966); settings: HepG2 Attagene cis-factorial TAL promoter reporter; actives raise or lower the signal;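 also: background control endpoint measuring basal TAL promoter reporter mRNA not a specific factor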
Procedure, shortened: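 Fluorescence of labelled reporter cDNA fragments, resolved by capillary electrophoresis, gave the readout. Human HepG2 liver cells carried transiently transfected cis-element reporter units and were treated for 24 hours; activity was fitted bidirectionally against DMSO.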

[11] = ATG_TGFb_CIS: Attagene CIS-FACTORIAL HepG2 Assay for human Transforming Growth Factor (TGF) (AID 2282967); settings: HepG2 Attagene CIS TGFb reporter, mRNA transcription; actives raise or lower the signal
Procedure, shortened: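 Endogenous TGFB1-linked transcription factor activity read as reporter mRNA via RT-PCR and capillary electrophoresis, 24 h after dosing transiently transfected HepG2 cells. Gain or loss of signal fitted relative to DMSO.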

[12] = ATG_VDRE_CIS: Attagene CIS-FACTORIAL HepG2 Assay for human Vitamin D Receptor Element (VDRE) (AID 2282968); settings: HepG2 VDRE cis-reporter transcription, actives raise or lower the signal
Procedure, shortened: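 Cell-based multiplexed reporter format in human liver HepG2 cells, 24 h post-dose. Fluorescence from capillary electrophoresis of reporter cDNA gives the signal, with DMSO as negative control and baseline.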

[13] = target: Nuclear receptor subfamily 1 group I member 3 (Homo sapiens) (UniProt Q14994); assay: ATG_CAR_TRANS: Attagene TRANS-FACTORIAL HepG2 Assay for human Constitutive Androstane Receptor (CAR) (AID 2282969; active = hit-call score of the fitted dose curve at least 0.9, where 1 is the maximum;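 also: activators raise reporter mRNA above DMSO so AC50 marks induction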); settings: HepG2 Attagene TRANS-FACTORIAL CAR reporter
Nuclear receptor subfamily 1 group I member 3 (Homo sapiens), sequence (Q14994 whole entry, looked up, the tested form may be a part): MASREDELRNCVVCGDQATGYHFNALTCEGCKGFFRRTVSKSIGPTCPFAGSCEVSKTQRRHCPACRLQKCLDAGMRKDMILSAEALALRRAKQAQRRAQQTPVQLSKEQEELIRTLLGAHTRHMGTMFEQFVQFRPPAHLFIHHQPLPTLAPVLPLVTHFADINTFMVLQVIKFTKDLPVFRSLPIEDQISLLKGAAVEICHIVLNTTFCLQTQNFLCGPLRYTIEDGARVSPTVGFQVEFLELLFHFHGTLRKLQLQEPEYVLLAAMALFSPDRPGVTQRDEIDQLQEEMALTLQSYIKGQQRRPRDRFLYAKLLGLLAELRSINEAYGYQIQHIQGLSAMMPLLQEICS
Procedure, shortened: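 HepG2 cells transiently transfected with GAL4-UAS reporter units; TRANS format reads activity of exogenous chimeric NR-Gal4 protein. After 24 h dosing, reporter mRNA quantified by RT-PCR, 6-FAM labelling and capillary electrophoresis; gain of signal fitted against DMSO.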

[14] = target: X-box-binding protein 1 (Homo sapiens) (UniProt P17861); assay: ATG_Xbp1_CIS: Attagene CIS-FACTORIAL HepG2 Assay for human X-box Binding Protein 1 (XBP1) (AID 2282972); settings: HepG2 XBP1 cis-element reporter, Attagene multiplex; actives raise or lower the signal
X-box-binding protein 1 (Homo sapiens), sequence (P17861 whole entry, looked up, the tested form may be a part): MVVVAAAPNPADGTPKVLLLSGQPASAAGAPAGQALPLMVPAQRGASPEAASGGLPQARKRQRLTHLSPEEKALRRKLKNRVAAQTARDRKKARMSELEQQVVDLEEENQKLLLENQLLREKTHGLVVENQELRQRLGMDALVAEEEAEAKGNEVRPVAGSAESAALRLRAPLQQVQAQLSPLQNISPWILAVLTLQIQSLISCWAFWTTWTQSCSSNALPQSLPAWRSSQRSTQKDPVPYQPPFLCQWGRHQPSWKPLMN
Procedure, shortened: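 Fluorescence-labelled cDNA fragments from reporter transcripts, separated by capillary electrophoresis, give the signal. Source: HepG2 cells transfected with promoter-driven reporter units, harvested 24 h post-dose. DMSO served as reference for bidirectional curve fitting.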

[15] = target: Androgen receptor (Homo sapiens) (UniProt P10275); assay: ATG_AR_TRANS: Attagene TRANS-FACTORIAL HepG2 Assay for human Androgen Receptor (AR) (AID 2282973; active = hit-call score of the fitted dose curve at least 0.9, where 1 is the maximum); settings: HepG2 Attagene TRANS-FACTORIAL AR reporter transcription
Androgen receptor (Homo sapiens), sequence (P10275 whole entry, looked up, the tested form may be a part): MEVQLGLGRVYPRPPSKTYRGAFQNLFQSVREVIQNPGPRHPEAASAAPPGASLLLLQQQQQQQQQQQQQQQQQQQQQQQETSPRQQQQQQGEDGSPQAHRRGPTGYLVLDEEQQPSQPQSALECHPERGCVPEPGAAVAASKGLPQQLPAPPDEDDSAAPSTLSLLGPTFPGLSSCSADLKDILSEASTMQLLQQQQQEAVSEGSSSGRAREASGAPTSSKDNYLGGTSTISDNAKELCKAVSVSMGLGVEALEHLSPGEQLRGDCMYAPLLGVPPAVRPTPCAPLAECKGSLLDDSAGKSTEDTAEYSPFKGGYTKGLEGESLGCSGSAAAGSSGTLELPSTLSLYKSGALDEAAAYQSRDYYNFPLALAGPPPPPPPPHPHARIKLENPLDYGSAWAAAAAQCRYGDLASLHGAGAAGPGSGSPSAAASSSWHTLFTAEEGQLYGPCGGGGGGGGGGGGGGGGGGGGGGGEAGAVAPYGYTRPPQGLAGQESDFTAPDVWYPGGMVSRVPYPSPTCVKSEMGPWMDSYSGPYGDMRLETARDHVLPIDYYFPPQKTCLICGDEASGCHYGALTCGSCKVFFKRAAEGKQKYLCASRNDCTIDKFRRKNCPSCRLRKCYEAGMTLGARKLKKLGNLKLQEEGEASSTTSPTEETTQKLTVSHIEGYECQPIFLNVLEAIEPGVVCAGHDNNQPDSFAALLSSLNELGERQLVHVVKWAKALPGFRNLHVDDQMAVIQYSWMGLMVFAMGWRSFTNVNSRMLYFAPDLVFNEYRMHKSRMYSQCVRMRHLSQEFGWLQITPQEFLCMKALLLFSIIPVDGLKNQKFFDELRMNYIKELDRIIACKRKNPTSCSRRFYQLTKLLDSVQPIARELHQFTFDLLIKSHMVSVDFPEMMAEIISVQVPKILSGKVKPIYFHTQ
Procedure, shortened: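 Steps: transfect HepG2 with multiple GAL4-UAS reporter transcription units (TRANS format, exogenous NR-Gal4 protein); dose 24 h; isolate RNA, reverse-transcribe, PCR-amplify, FAM-label, HpaI-digest; resolve by capillary electrophoresis. Positive direction vs DMSO.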

[16] = ATG_M_19_TRANS: Attagene TRANS-FACTORIAL HepG2 Assay for M19 Transcription Factor (Internal Marker) (AID 2282974; active = hit-call score of the fitted dose curve at least 0.9, where 1 is the maximum); settings: HepG2 Attagene TRANS-FACTORIAL M19 internal marker reporter
Procedure, shortened: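 HepG2 cells transiently transfected with multiple GAL4-UAS reporter transcription units were exposed to chemicals for 24 h. Reporter mRNA was read by RT-PCR, 6-FAM primer extension, HpaI digestion and capillary electrophoresis; gain of signal fitted relative to DMSO.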

[17] = target: Steroid hormone receptor ERR1 (Homo sapiens) (UniProt P11474); assay: ATG_ERRa_TRANS: Attagene TRANS-FACTORIAL HepG2 Assay for human Estrogen-Related Receptor alpha (ERRa) (AID 2282971; active = hit-call score of the fitted dose curve at least 0.9, where 1 is the maximum); settings: HepG2 Attagene TRANS reporter, ERRa transactivation
Steroid hormone receptor ERR1 (Homo sapiens), sequence (P11474 whole entry, looked up, the tested form may be a part): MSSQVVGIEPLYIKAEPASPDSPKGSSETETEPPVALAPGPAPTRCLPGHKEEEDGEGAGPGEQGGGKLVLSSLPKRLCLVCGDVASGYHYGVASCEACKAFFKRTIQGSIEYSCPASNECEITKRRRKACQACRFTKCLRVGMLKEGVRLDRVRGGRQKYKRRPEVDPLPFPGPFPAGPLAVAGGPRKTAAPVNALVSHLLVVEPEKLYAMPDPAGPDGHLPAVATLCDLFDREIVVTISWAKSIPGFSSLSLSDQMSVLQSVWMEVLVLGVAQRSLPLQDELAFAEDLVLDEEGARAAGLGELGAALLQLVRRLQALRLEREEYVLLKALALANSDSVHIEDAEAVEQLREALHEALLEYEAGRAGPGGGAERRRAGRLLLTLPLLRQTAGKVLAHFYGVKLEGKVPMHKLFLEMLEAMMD
Procedure, shortened: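 Reporter transcript induction was quantified by RT-PCR and capillary electrophoresis of FAM-labelled, HpaI-cut products after 24 h treatment of HepG2 cells carrying transiently transfected GAL4-UAS reporter units and an exogenous ERRa-Gal4 fusion; activity scored as increase over DMSO.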

[18] = ATG_GAL4_TRANS: Attagene TRANS-FACTORIAL HepG2 Assay for GAL4 (Internal Marker) (AID 2282976; active = hit-call score of the fitted dose curve at least 0.9, where 1 is the maximum); settings: HepG2 Attagene TRANS GAL4 internal marker reporter
Procedure, shortened: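 First, HepG2 cells were transfected with reporter units under GAL4-UAS control. Next, they were treated with chemical for 24 h. Finally, RNA was reverse-transcribed, PCR-amplified, FAM-labelled and resolved by capillary electrophoresis, with induction scored against DMSO.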

[19] = ATG_RORE_CIS: Attagene CIS-FACTORIAL HepG2 Assay for human RAR-related Orphan Receptor Element (RORE) (AID 2282959); settings: HepG2 Attagene cis-factorial RORE reporter, mRNA; actives raise or lower the signal
Procedure, shortened: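 HepG2 cells transiently transfected with multiple cis-element reporter transcription units, exposed to chemical for 24 h. Reporter mRNA quantified by RT-PCR, 6-FAM primer-extension labeling, HpaI digestion and capillary electrophoresis; bidirectional fit versus DMSO baseline.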

Measured: AC50

CC(C)(OOC(C)(C)c1ccccc1)c1ccccc1
active: [2] 25 µM | [5] 45.4 µM | [6] 62.9 µM | [7] 100 µM | [10] 142 µM | [12] 26.2 µM | [14] 62.5 µM
inactive: [1] | [3] | [4] | [8] | [9] | [11] | [13] | [15]

COC(=O)Nc1nc2ccccc2[nH]1
inactive: [1] | [2] | [3] | [4] | [6] | [7] | [8] | [9] | [10] | [11] | [12] | [13] | [14] | [16]

O=P(OCCCl)(OCCCl)OCCCl
active: [2] 43.6 µM
inactive: [1] | [3] | [4] | [5] | [6] | [7] | [8] | [9] | [10] | [11] | [12] | [13] | [17] | [16] | [18]

CN(C)C(=O)Nc1ccc(Cl)cc1
inactive: [1] | [2] | [3] | [19] | [4] | [5] | [6] | [7] | [8] | [9] | [10] | [11] | [12] | [18]

Reference: PubChem BioAssay (EPA / NIEHS)
